Compound activity from PubChem BioAssay.
TDP1 block: inhibitors of human tyrosyl-DNA phosphodiesterase TDP1. Q9NUW8. recombinant TDP1, AlphaScreen DNA substrate cleavage. Potency, µM (titrated, usually from 130 µM), hits mostly inhibitors. 350,000 tested, 0.28% active. AID 485290; further: nearly all actives have a fitted effect of over 40% in size
Target sequence (Q9NUW8 whole entry, looked up): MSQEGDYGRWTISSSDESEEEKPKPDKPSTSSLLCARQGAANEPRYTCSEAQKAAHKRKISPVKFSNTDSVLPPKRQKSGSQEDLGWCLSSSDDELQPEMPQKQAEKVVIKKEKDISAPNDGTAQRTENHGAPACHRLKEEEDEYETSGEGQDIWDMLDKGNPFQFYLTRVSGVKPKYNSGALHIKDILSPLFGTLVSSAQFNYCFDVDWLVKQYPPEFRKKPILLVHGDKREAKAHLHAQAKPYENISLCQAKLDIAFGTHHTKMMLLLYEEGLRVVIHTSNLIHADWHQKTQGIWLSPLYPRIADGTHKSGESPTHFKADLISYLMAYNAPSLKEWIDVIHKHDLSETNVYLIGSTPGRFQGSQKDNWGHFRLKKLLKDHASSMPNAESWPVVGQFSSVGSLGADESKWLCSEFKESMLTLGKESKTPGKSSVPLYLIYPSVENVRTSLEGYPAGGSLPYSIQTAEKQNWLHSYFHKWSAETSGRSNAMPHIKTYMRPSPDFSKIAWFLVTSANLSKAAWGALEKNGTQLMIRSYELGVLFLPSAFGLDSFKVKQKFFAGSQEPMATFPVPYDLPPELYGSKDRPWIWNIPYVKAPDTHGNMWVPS
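Recombinant E. coli-expressed Tdp1 (1 nM) preincubated with compound 15 min at RT, then 5'-biotin/3'-phosphotyrosine-FITC DNA substrate (15 nM) added for 5 min. AlphaScreen beads (10 ug/ml) added, 10 min RT; tyrosine-FITC cleavage read as signal loss.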
TDP1 cell CPT: growth inhibition of DT40 Tdp1-/-;hTDP1 cells with camptothecin (screen for TDP1 inhibitors) | 420,000 tested, 12% active | Potency, µM (titrated, usually from 46.2 µM), most hits filed as inhibitors | AID 686979 | chicken DT40 Tdp1-/-;hTDP1 cells + 20 nM CPT, ATP luminescence, 48 h; further: nearly all actives have a fitted effect of over 55% in size
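Cell growth measured by CellTiter-Glo luminescence after a minimum 48 h, 37 C compound exposure with 20 nM CPT in Tdp1-knockout DT40 cells stably expressing hTDP1, seeded 400/well; qHTS titration format.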
DT40 TDP1 no CPT: qHTS for Inhibitors of human tyrosyl-DNA phosphodiesterase 1 (TDP1): qHTS in cells in absence of CPT; DT40 Tdp1-/- hTDP1 cells, no CPT, ATP luminescence, 48 h; Potency, µM (highest dose often 46.2 µM), most hits filed as inhibitors; 420,000 tested, 15% active; AID 686978, 2013; further: nearly all actives have a fitted effect of over 55% in size
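Cells were dispensed at 400 per well, compounds added by pin tool, plates incubated ≥48 hr at 37 °C, then CellTiter-Glo added for 30 min at room temperature before luminescence reading. Line: DT40 Tdp1-/- complemented with hTDP1; camptothecin omitted.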
ClpP mod: qHTS Assay for Activators of ClpP. ATP-dependent Clp protease proteolytic subunit (Bacillus subtilis (strain 168)), P80244. purified B. subtilis ClpP, FRET peptide cleavage, 20 min. Potency, µM (series often up to 57.5 µM). 340,000 tested, 1.9% active. AID 651965, 2013; active means well fitted falling curve with a large enough effect; inconclusive means small, poorly fitted or top-dose-only effect; inactive means no such curve, though single readings can be large or run the other way; further: the source files actives as falling curves though it sought activators and does not explain the sign; nearly all actives have a fitted effect of over 65% in size
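FRET quenching reversal measured ClpP activation: 10 microg/mL B. subtilis ClpP at pH 8 with the FRET-FV decapeptide, read at 430 nm after 320 nm excitation. The 20-min minus 0-min signal was scaled between DMSO/no-enzyme wells and ADEP (5.8 microM final).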
A number is an active result; n = inactive; u = inconclusive; x = not tested or not shown; [ ] = remark or other dose. This is a sample that favours compounds with a hit; in the whole collection about 17% have one here. Unless noted, the call rests on the fitted dose curve; in most records, active means well fitted curve in the direction sought with a large enough effect; inconclusive means small, poorly fitted or top-dose-only effect, or another doubt; inactive means no such curve, though single readings can be large; an effect the other way counts as inactive or inconclusive.

SMILES | TDP1 block | TDP1 cell CPT | DT40 TDP1 no CPT | ClpP mod
Cc1[nH]n(-c2ccccc2)c(=O)c1C(c1ccccc1[N+](=O)[O-])C(C#N)C#N (centres undefined) | x | u | u | n
COc1ccccc1C1OC(=O)CC1C(=O)OC[C@@H]1CCCN2CCCCC12 (some centres undefined) | n | n[9.04 µM] | n[9.04 µM] | x
COc1ccc(Cl)cc1NC(=O)c1c(NCc2ccc(C)o2)sc2c1CCCC2 | n | u | 21µM | n
C=CCC1[C@H](C)[C@H]2[C@@H]3CC[C@@H](C3)[C@H]2CN1S(=O)(=O)c1ccc(C)cc1 (some centres undefined) | n | 18µM | u | n
Cc1ccc(C(=O)CCNc2ccccc2)o1 | n | u | 8.2µM | n
CC(=O)OCC1O[C@@H](O[C@@H]2C[C@H]3C(C)(C)[C@H](OC(C)=O)CC[C@]3(C)[C@H]3CC[C@]45C[C@]4(CC[C@H]5[C@@H](C)C[C@@H](O)[C@H](O)C(C)(C)O)[C@@]32C)[C@H](O)[C@@H](O)[C@@H]1O (some centres undefined) | n | x | x | x
CC(=O)N(CCc1cccc(C)c1)Cc1cc2cc(C)ccc2[nH]c1=O | x | 14.6µM | u | u
CC1Cc2ccccc2N1Cc1cc(=O)c(OCC(=O)Nc2ccccc2)co1 (centres undefined) | x | u | u | n
CCOc1cc(N2CCOCC2)c(OCC)cc1NC(=O)CN1C(=O)NC(C)(c2ccc(OC)cc2)C1=O (centres undefined) | x | n | n | n
O=C(CCNC(=O)c1ccccc1Cl)Nc1ccncc1 | n | n | n | n
CN(c1ccccc1)c1nc(N)c([N+](=O)[O-])c(NCCO)n1 | n | n | n | n
Cc1ccn2c(=O)cc(COc3ccc(NC(=O)COc4ccccc4)cc3)nc2c1 | n | n | n | n
Cc1nc(SCC(=O)N2CCCc3ccccc32)c2oc3ccccc3c2n1 | n | 16.4µM | u | n
COc1ccc(Nc2ncnc3sc4c(c23)CCCC4)cc1 | n | 3.3µM | 0.029µM | n
Cc1cc(C)cc(C(=O)NCCc2csc(-c3ccc(C(F)(F)F)cc3)n2)c1 | n | u | 20.6µM | n
Cc1nc(SCC(=O)CC(=O)OC(C)C)c(C#N)c(C)c1C | n | 21µM | u | n
COc1ccc2c(c1)CCc1sc(NC(=O)c3cccc(Br)c3)nc1-2 | n | u | u | u
O=C(Nc1ccc(F)cc1C(F)(F)F)C1CCN(c2ncccn2)CC1 | n | n | n | n
CCOc1ccccc1CNC(=O)c1cc2oc3ccccc3c2n1C | n | u | u | 20µM
COCCNC(=O)Cc1c(C)c2c(cc(C)c3c(C(C)(C)C)coc32)oc1=O | x | 9.2µM | 14.6µM | 14.1µM
COc1cccc(OC)c1CN1CCCC(C(=O)c2ccccc2SC)C1 (centres undefined) | n | 16µM | 21µM | x
O=C(c1cccc(F)c1F)N1CCOc2ccc(CN3CCC(Oc4cccnc4)CC3)cc2C1 | x | n[9.04 µM] | u | x
Cn1c(N)c(C(=O)COC(=O)CCC2CCCCC2)c(=O)n(C)c1=O | n | n | n | n
CC(C)CN(C)c1nc(N)c(C(=O)N=C(N)N)nc1Cl | n | x | x | x
COc1cc2nc(NC(=O)c3ccc(S(=O)(=O)N4CCOCC4)cc3)sc2cc1OC | n | u | n | n
SMILES | TDP1 block | TDP1 cell CPT | DT40 TDP1 no CPT | ClpP mod
Cn1cc(/C=N\O)nc2c(=O)n(-c3ccccc3)c(=O)nc1-2 | n | n | n | n
O=S(=O)(Nc1cccc2ccccc12)c1ccc2ccccc2c1 | n | x | x | x
COCCn1c(C)cc(C(=O)COC(=O)c2ccc(Br)o2)c1C | n | n | n | u
CC(=O)CSc1nc(-c2ccccc2)c(-c2ccccc2)o1 | x | n | n | 28.2µM
O=C(COC(=O)Cc1ccc(S(=O)(=O)N2CCCCC2)s1)Nc1ccc2c(c1)OCO2 | n | n | n | n
CC(OC(=O)c1cc(=O)[nH]c2ccccc12)C(=O)c1ccccc1 (centres undefined) | n | n | n | x
CCOc1ccc(NCc2cccn2-c2nnc(N3CCC(C(=O)NCc4cccc(OC)c4)CC3)s2)cc1 | n | u | 6.51µM | n
Cn1cc(S(=O)(=O)N2CCCCC2)cc1C(=O)Nc1ccc(OC(F)(F)F)cc1 | n | n | n | n
Cc1cccc(C)c1NC(=O)c1cc(S(=O)(=O)N2CCC3(CC2)OCCO3)ccc1F | x | n | n | n
Cc1ccc(-n2nc(C)c(NC(=O)CCl)c2C)cc1C | n | 8.2µM | 8.2µM | n
Cc1ccc(-c2cc(-c3c(C)nn(C)c(=O)c3N)[nH]n2)cc1 | n | 16µM | 9.2µM | n
CCN(CC)S(=O)(=O)c1ccc(NC(=O)c2nn(C)c3c2CSc2ccccc2-3)cc1 | n | u | 18µM | n
COc1ccc(-c2csc(C(C)(NC(C)=O)c3ccccc3)n2)cc1 (centres undefined) | x | u | 16.4µM | n
CCOc1ccc(C(=O)c2cn(CC(=O)Nc3ccc(F)c(F)c3)c3cc4c(cc3c2=O)OCCO4)cc1 | n | u | 26µM | n
COc1ccc(C(=O)CC(=O)C(=O)Nc2cccc(F)c2)cc1 | x | u | 15µM | x
CCN(CC)P(=O)(Nc1ccccc1Br)c1ccc(N(C)C)cc1NC(=O)c1ccco1 (centres undefined) | n | 29µM | 23µM | x
COC(=O)c1ccc(-c2cccc3c2OC(CNC(=O)c2ccc4c(c2)OCCO4)C3)nc1 (centres undefined) | x | n | n | x
Cc1ccc(-c2c[n+](Cc3ccc(Cl)c(Cl)c3)c3n2CCC3)cc1 | n | 0.58µM | 0.52µM | n
COc1ccc(N2CCN(C(=O)c3cccn3-c3nnc(N4CCCC4)s3)CC2)cc1 | n | u | u | n
CC(C)CC1C(=O)N(Cc2cn(Cc3ccco3)nn2)CCS(=O)(=O)N1Cc1ccc(-c2ccccc2)cc1 (centres undefined) | x | 15µM | u | n
COCCCNC(=O)Cn1c(=O)n(-c2ccc(Cl)cc2)c(=O)c2c3c(sc21)CCCCC3 | n | n | n | n
COc1ccc(C(=O)CC(=O)C(=O)Nc2ccccc2)cc1 | x | u | n | n
N#Cc1c(N)sc(=S)c2c1CCCCC2 | 10µM | u | n | n
O=C(NCCOCCn1c(=O)oc2ccccc21)Nc1cccc(Cl)c1 | n | 7.31µM | 8.2µM | n
COc1ccc2c(c1)CCc1c-2nc2ccccc2c1N1CCOCC1 | x | 1.6µM | 2.1µM | n
SMILES | TDP1 block | TDP1 cell CPT | DT40 TDP1 no CPT | ClpP mod
COc1cc2c(=O)n(Cc3ccccc3)c(=O)n(CC(=O)NCc3ccco3)c2cc1OC | n | u | u | 16µM
Cc1ccc(N=C2S/C(=C\c3cn(CC(=O)O)c4ccccc34)C(=O)N2C)cc1 | n | n | u | n
COCCCNC(=O)c1cc(C(=O)c2c(-c3c(Cl)cccc3Cl)noc2C)c[nH]1 | n | 23µM | 23µM | n
C[C@H](CO)N1C[C@H](C)[C@@H](CN(C)C(=O)Nc2ccccc2)Oc2ccc(NC(=O)CCC(F)(F)F)cc2C1=O | n | n | n | n
CCCC(=O)OC[C@@H](OC(=O)CCC)[C@@H](OC(=O)CCC)[C@H](Cn1c2nc(=O)[nH]c(=O)c-2nc2cc(C)c(C)cc21)OC(=O)CCC | x | 6.68µM | 5.96µM | x
Cn1c(=O)c2c(nc(CN3CCCCC3)n2CCc2ccccc2)n(C)c1=O | n | n | u | n
O=C(/C=C/c1ccc2c(c1)OCO2)c1ccc(F)cc1 | n | u | u | n
C=CCn1c(SCc2ccc(F)cc2)nc2c1c(=O)[nH]c(=O)n2C | n | u | u | n
O=C1COc2ccc(C(=O)COC(=O)CCCOc3ccccc3)cc2N1 | x | n | n | n
